Experimental data taken from PubChem BioAssay AID1159580 (chemical genetic matrix, 2015).
Where “and” joins values, the source holds several entries; their conditions need not be identical. Equal values may be shown once. Screen size: about 5,500 compounds; about 2,000 (36%) were called active. Another 18% or so got no clear call; they are omitted. No stated cut-off is given here; in the data, active means normalized growth mostly below about 0.91 (no sharp cut-off); inconclusive means no clear call, values can overlap the other calls; inactive means mostly above about 0.92. The list shows a part of the results.

Assay: chemical genetic growth profiling, strain panel (AID 1159580);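 further: tested at 20 µM; growth read once vehicle control cultures reached saturation at 30 °C; 1 = growth at the plate median or of vehicle wells; lower values mean less growth of the strain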
Conditions: S. cerevisiae deletion strains, growth OD
[1] = locus YBR021W, strain FUR4, hits give low values
[2] = locus YBR229C, strain ROT2, hits give low values
[3] = locus YCL029C, strain bik1, hits give low values
[4] = locus YDL035C, strain GPR1, hits give low values
[5] = locus YDL074C, strain BRE1, hits give low values
[6] = locus YDL101C, strain DUN1, hits give low values
[7] = locus YDL134C, strain PPH21, hits give low values
[8] = locus YDL185W, strain tfp1, hits give low values
[9] = locus YDL192W, strain arf1, hits give low values
[10] = locus YDR101C, strain arx1, hits give low values
[11] = locus YDR150W, strain NUM1, hits give low values
[12] = locus YDR162C, strain NBP2, hits give low values
[13] = locus YDR318W, strain mcm21, hits give low values
[14] = locus YDR388W, hits give low values
[15] = locus YDR502C, strain sam2, hits give low values
[16] = locus YER110C, hits give low values
[17] = locus YER155C, strain BEM2, hits give low values
[18] = locus YER167W, strain BCK2, hits give low values
[19] = locus YGL078C, strain dbp3, hits give low values
[20] = locus YGL086W, strain mad1, hits give low values
[21] = locus YGL248W, strain PDE1, hits give low values
[22] = locus YGR135W, strain pre9, hits give low values
[23] = locus YGR252W, strain gcn5, hits give low values
[24] = locus YHR030C, strain SLT2, hits give low values
[25] = locus YHR079C, strain IRE1 (second series), hits give low values
[26] = locus YHR094C, strain hxt1, hits give low values
[27] = locus YHR129C, strain ARP1, hits give low values
[28] = locus YHR200W, strain rpn10, hits give low values
[29] = locus YIL066C, strain RNR3, hits give low values
[30] = locus YIL073C, strain SPO22, hits give low values
[31] = locus YIL125W, strain kgd1, hits give low values
[32] = locus YIR030C, strain dcg1, hits give low values
[33] = locus YJL095W, strain BCK1, hits give low values
[34] = locus YJL134W, strain LCB3, hits give low values
[35] = locus YJL168C, strain set2, hits give low values
[36] = locus YJL187C, strain SWE1 (second series), hits give low values
[37] = locus YJR043C, strain POL32, hits give low values
[38] = locus YKL009W, strain mrt4, hits give low values
[39] = locus YKL068W, hits give low values
[40] = locus YKL085W, strain MDH1 (second series), hits give low values
[41] = locus YKL085W, strain MDH1, hits give low values
[42] = locus YKR001C, strain vps1, hits give low values
[43] = locus YLR039C, strain RIC1, hits give low values
[44] = locus YLR058C, strain SHM2, hits give low values
[45] = locus YLR102C, strain apc9, hits give low values
[46] = locus YLR262C, strain YPT6, hits give low values
[47] = locus YLR268W, strain sec22, hits give low values
[48] = locus YLR330W, strain CHS5, hits give low values
[49] = locus YLR342W, strain FKS1 (second series), hits give low values
[50] = locus YLR371W, strain rom2, hits give low values
[51] = locus YLR418C, strain cdc73, hits give low values
[52] = locus YML016C, strain PPZ1, hits give low values
[53] = locus YML032C, strain rad52, hits give low values
[54] = locus YML124C, strain tub3, hits give low values
[55] = locus YMR078C, strain ctf18, hits give low values
[56] = locus YMR223W, strain ubp8, hits give low values
[57] = locus YMR307W, strain GAS1, hits give low values
[58] = locus YNL067W, strain RPL9B, hits give low values
[59] = locus YNL153C, strain GIM3, hits give low values
[60] = locus YNL233W, strain BNI4, hits give low values
[61] = locus YNL250W, strain rad50, hits give low values
[62] = locus YNL271C, strain bni1, hits give low values
[63] = locus YNL298W, strain CLA4, hits give low values
[64] = locus YNL307C, strain MCK1, hits give low values
[65] = locus YNL322C, strain KRE1, hits give low values
[66] = locus YNR052C, strain pop2, hits give low values
[67] = locus YOL147C, strain pex11, hits give low values
[68] = locus YOR061W, strain CKA2, hits give low values
[69] = locus YOR069W, strain VPS5, hits give low values
[70] = locus YOR136W, strain idh2, hits give low values
[71] = locus YOR144C, strain elg1, hits give low values
[72] = locus YOR184W, strain ser1, hits give low values
[73] = locus YOR316C, strain cot1, hits give low values
[74] = locus YPR119W, strain clb2, hits give low values
[75] = locus YPR141C, strain kar3, hits give low values
[76] = locus YPR163C, strain tif3, hits give low values
[77] = locus YPR167C, strain met16, hits give low values
[78] = strain wtn01, hits give low values

Measured: normalized growth

COC(=O)/C(C)=C\CC12OC(C)(C)C3CC(C=C4C(=O)c5c(O)c6c(c(CCC(C)(C)Cl)c5OC431)OC1(C)CCC(=C(C)C)C6C1)C2=O (configuration not stated)
active: [51] 0.834
inactive: [1] 0.981 | [2] 1.02 | [3] 0.997 | [4] 1.01 | [5] 0.994 | [6] 0.999 | [7] 0.976 | [8] 1.01 | [9] 0.985 | [10] 0.992 | [11] 1.02 | [12] 1.01 | [13] 0.985 | [14] 1.01 | [15] 0.961 | [16] 1.02 | [17] 1.01 | [18] 1.01 | [19] 0.994 | [20] 0.962 | [21] 0.98 | [22] 0.982 | [23] 0.919 | [24] 1.02 | [25] 1 | [26] 1 | [27] 1.01 | [28] 0.984 | [29] 1.01 | [30] 0.987 | [31] 0.985 | [32] 1.01 | [33] 0.959 | [34] 1.03 | [35] 1.01 | [36] 0.986 | [37] 1.02 | [38] 0.979 | [39] 0.999 | [40] 0.997 | [41] 0.997 | [42] 0.952 | [43] 0.957 | [44] 1 | [45] 1.01 | [46] 0.946 | [47] 0.975 | [48] 1.01 | [49] 0.957 | [50] 1.02 | [52] 1.01 | [53] 0.988 | [54] 1.02 | [55] 1 | [56] 0.985 | [57] 0.955 | [58] 1.02 | locus YNL128W, strain TEP1, hits give low values 1.04 | [59] 1 | [60] 0.993 | [61] 1.01 | [62] 1.01 | [63] 1.01 | [64] 0.981 | [65] 1.03 | [66] 0.989 | locus YOL006C, strain TOP1, hits give low values 1.06 | locus YOL012C, strain htz1 0.7 | [67] 1 | [68] 0.999 | [69] 1.02 | [70] 0.987 | [71] 1 | [72] 0.977 | [73] 0.999 | [74] 1.01 | [75] 1.02 | [76] 1 | [77] 0.982 | [78] 0.969

CC(C)=CCCC1(C)C=Cc2c(O)c3c(c(CC=C(C)C)c2O1)OC12C(=CC4CC1C(C)(C)OC2(C/C=C(\C)C(N)=O)C4=O)C3=O (configuration not stated)
inactive: [1] 0.922 | [2] 1 | [3] 0.977 | [4] 0.932 | [5] 0.899 | [6] 0.96 | [7] 0.914 | [8] 0.996 | [10] 0.958 | [11] 1 | [12] 0.92 | [13] 0.941 | [14] 0.96 | [15] 0.924 | locus YEL061C, strain CIN8, hits give low values 0.967 | [16] 0.999 | [18] 0.965 | [19] 0.963 | [20] 0.947 | [21] 0.894 | [22] 0.923 | [23] 0.856 | [24] 0.995 and 0.925 | [25] 0.99 | locus YHR079C, strain IRE1, hits give low values 0.933 | [26] 0.995 | [27] 0.944 | [28] 0.946 | [29] 0.878 | [30] 0.801 | [31] 0.943 | [32] 0.959 | [33] 0.875 and 0.963 | [34] 1 | [35] 0.987 | [36] 0.929 | [37] 0.981 | locus YJR066W, strain TOR1, hits give low values 0.906 | locus YJR075W, strain HOC1, hits give low values 0.944 | [38] 0.931 | [39] 0.995 | [40] 0.99 | [41] 0.99 | locus YKL190W, strain CNB1, hits give low values 0.985 | [43] 0.898 | [44] 0.946 | [45] 1.01 | [46] 0.946 | [47] 0.896 | [48] 0.95 | [49] 0.913 | [50] 0.989 | [52] 0.969 | [53] 0.96 | [54] 0.985 | [55] 0.971 | [56] 0.95 | locus YMR263W, strain SAP30, hits give low values 0.968 | [57] 0.833 | [58] 0.951 | [59] 0.958 | locus YNL183C, strain NPR1, hits give low values 0.868 | [60] 0.915 | [61] 0.983 | [62] 0.993 | [63] 0.989 | [65] 0.976 | [66] 0.981 | locus YOL012C, strain htz1 0.568 | [67] 0.944 | [68] 0.963 | [69] 0.99 | [70] 0.98 | [71] 0.987 | locus YOR231W, strain MKK1, hits give low values 0.937 | [73] 0.995 | locus YPL055C, strain LGE1, hits give low values 0.866 | locus YPL256C, strain CLN2, hits give low values 0.944 | [74] 0.989 | [75] 0.996 | [76] 0.982 | [77] 0.958 | [78] 0.937
active: [9] 0.913 | [17] 0.89 | locus YGR229C, strain SMI1, hits give low values 0.761 | [42] 0.842 | locus YLR113W, strain HOG1, hits give low values 0.852 | [51] 0.699 | [64] 0.844 | [72] 0.872
